# Laboratory results as given in PubChem BioAssay (NCI).
# Values joined by “and” are separate entries in the source; they are usually repeats but may differ in a detail not shown here. Equal entries are not always repeated. This is part of a sample that, as a whole, favours compounds with a hit. Of some 79,000 tested, about 15% had one in any assay. Unmarked numbers belong to inactive results. Active and inactive are the calls of the source. Rule as the data show it: active = growth inhibition above about 70%; inactive = the rest.
# What was measured:
# [1] = NCI Yeast Anticancer Drug Screen. Data for the rad52 strain (AID 147);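 also: 0% = growth of vehicle-treated control cultures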; conditions: S. cerevisiae rad52 mutant growth inhibition, active compounds read high
# Summary of the method: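 Here a repair-compromised yeast strain receives each compound; its growth is then quantified and normalised to vehicle-only controls.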
# [2] = NCI Yeast Anticancer Drug Screen. Data for the wt1 strain (AID 149);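 also: 0% = growth of vehicle-treated wt1 cultures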; conditions: S. cerevisiae wt1 strain (SPY 50644) growth inhibition, active compounds read high
# Summary of the method: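 Growth inhibition read against vehicle controls after compound exposure of the wt1 yeast strain.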
# [3] = NCI Yeast Anticancer Drug Screen. Data for the rad50EPP+ strain (AID 151);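 also: 0% = growth of vehicle-treated control cultures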; conditions: S. cerevisiae rad50 mutant strain, active compounds read high
# Summary of the method: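 Read-out is yeast growth inhibition relative to vehicle; cells used were the rad50EPP+ strain.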
# [4] = NCI Yeast Anticancer Drug Screen. Data for the mgt1 strain (AID 153); conditions: S. cerevisiae mgt1 mutant growth inhibition, active compounds read high
# Summary of the method: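 Measured: inhibition of mgt1 yeast growth by compound, normalized to vehicle-treated cultures.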
# [5] = NCI Yeast Anticancer Drug Screen. Data for the rad50 strain (AID 155);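 also: 0% = growth of vehicle-only cultures of the same strain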; conditions: S. cerevisiae rad50 strain growth inhibition, active compounds read high
# Summary of the method: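 Readout: growth inhibition relative to vehicle-treated cultures. Compound exposure was carried out in a genetically defined yeast strain deficient in DNA damage repair.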
# [6] = NCI Yeast Anticancer Drug Screen. Data for the mec2-1 strain (AID 157); conditions: S. cerevisiae mec2-1 strain, active compounds read high
# Summary of the method: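 Using mec2-1 yeast: add compound, measure growth, express inhibition versus vehicle-treated cultures.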
# [7] = NCI Yeast Anticancer Drug Screen. Data for the rad14 strain (AID 159);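 also: 0% = growth of vehicle-treated control cultures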; conditions: S. cerevisiae rad14 strain growth inhibition, active compounds read high
# Summary of the method: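 Growth inhibition vs vehicle controls; genetically altered yeast strain (DNA damage repair defect) treated with test compounds.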
# [8] = NCI Yeast Anticancer Drug Screen. Data for the sgs1 mgt1 strain (AID 161);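 also: 0% = growth of cultures given vehicle only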; conditions: S. cerevisiae sgs1 mgt1 strain, active compounds read high
# Summary of the method: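 Yeast cells carrying a defined DNA-repair defect were exposed to test compounds. Growth inhibition was measured relative to vehicle-treated controls.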
# [9] = NCI Yeast Anticancer Drug Screen. Data for the CLN2oe strain (AID 163);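 also: 0% = growth of vehicle-only control cultures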; conditions: S. cerevisiae CLN2oe strain, active compounds read high
# Summary of the method: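 Whole-cell yeast growth assay. A strain engineered for altered cell-cycle control received compound, and inhibition relative to vehicle-treated cultures was recorded.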
# [10] = NCI Yeast Anticancer Drug Screen. Data for the cln2 rad14 strain (AID 165);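 also: 0% = growth equal to vehicle treated cultures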; conditions: S. cerevisiae cln2 rad14 strain, active compounds read high
# Summary of the method: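 Yeast strain cln2 rad14, bearing defects in cell cycle control and DNA repair, serves as the test system; values reflect growth inhibition compared with vehicle.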
# [11] = NCI Yeast Anticancer Drug Screen. Data for the bub3 strain (AID 167); conditions: S. cerevisiae bub3 mutant strain, active compounds read high
# Summary of the method: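 Readout: yeast growth inhibition, expressed relative to vehicle-only wells. The test organism is a mutant strain from a panel with lesions in DNA repair or checkpoint genes.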
# [12] = NCI Yeast Anticancer Drug Screen. Data for the wt2 strain (AID 169);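 also: 0% = growth of vehicle-treated yeast cultures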; conditions: S. cerevisiae wt2 strain growth inhibition, active compounds read high
# Summary of the method: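 Treated yeast vs. vehicle-treated yeast: growth inhibition determined.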
# [13] = NCI Yeast Anticancer Drug Screen. Data for the mlh1 strain (AID 171);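 also: 0% = growth of vehicle-treated control cultures of the same strain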; conditions: S. cerevisiae mlh1 strain growth inhibition, active compounds read high
# Summary of the method: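 A yeast strain with a defined genetic lesion serves as the test organism. Cultures receive compound or vehicle, and growth is measured.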
# [14] = NCI Yeast Anticancer Drug Screen. Data for the sgs1 strain (AID 173);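 also: 0% = growth of vehicle-only control cultures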; conditions: S. cerevisiae sgs1 mutant, active compounds read high
# Summary of the method: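 A genetically defined yeast mutant is incubated with the test compound, and its growth is compared to that of the same strain given vehicle.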
# [15] = NCI Yeast Anticancer Drug Screen. Data for the mlh1 rad18 strain (AID 175); conditions: S. cerevisiae mlh1 rad18 strain growth inhibition, active compounds read high
# Summary of the method: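 Steps: expose repair-defective yeast to compound; measure growth; express inhibition against vehicle-treated controls.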
# [16] = NCI Yeast Anticancer Drug Screen. Data for the rad18 strain (AID 177); conditions: S. cerevisiae rad18 mutant growth inhibition, active compounds read high
# Summary of the method: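 Measured value is growth inhibition of a yeast strain bearing a DNA repair alteration, referenced to vehicle-treated cells.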
# [17] = at 5.0 µM (retest, dose inferred, filed as 0.5)
# [18] = at 50.0 µM (retest, dose inferred, filed as 5.0)
compound,measurement,setting,value
Cc1nc2ccc(N=NN(C)C)cc2[nH]1,growth inhibition,[1]; at 1.2 µM,11%
same,growth inhibition,[1]; at 3.7 µM,8%
same,growth inhibition,[1]; at 11.0 µM,3%
same,growth inhibition,[1]; at 33.0 µM,72% (active)
same,growth inhibition,[1]; at 100.0 µM,97% (active)
same,growth inhibition,[2]; at 1.2 µM,13%
same,growth inhibition,[2]; at 3.7 µM,6%
same,growth inhibition,[2]; at 11.0 µM,7%
same,growth inhibition,[2]; at 33.0 µM,25%
same,growth inhibition,[2]; at 100.0 µM,98% (active)
same,growth inhibition,[3]; at 1.2 µM,13%
same,growth inhibition,[3]; at 3.7 µM,14%
same,growth inhibition,[3]; at 11.0 µM,8%
same,growth inhibition,[3]; at 33.0 µM,51%
same,growth inhibition,[3]; at 100.0 µM,98% (active)
same,growth inhibition,[4]; at 1.2 µM,2%
same,growth inhibition,[4]; at 3.7 µM,3%
same,growth inhibition,[4]; at 11.0 µM,15%
same,growth inhibition,[4]; at 33.0 µM,99% (active)
same,growth inhibition,[4]; at 100.0 µM,99% (active)
same,growth inhibition,[5]; at 1.2 µM,22%
same,growth inhibition,[5]; at 3.7 µM,16%
same,growth inhibition,[5]; [17],-3%
same,growth inhibition,[5]; at 11.0 µM,15%
same,growth inhibition,[5]; at 33.0 µM,83% (active)
same,growth inhibition,[5]; [18],97% (active)
same,growth inhibition,[5]; at 50.0 µM,84% (active)
same,growth inhibition,[5]; at 100.0 µM,98% (active)
same,growth inhibition,[6]; at 1.2 µM,15%
same,growth inhibition,[6]; at 3.7 µM,21%
same,growth inhibition,[6]; [17],-9%
same,growth inhibition,[6]; at 11.0 µM,20%
same,growth inhibition,[6]; at 33.0 µM,98% (active)
same,growth inhibition,[6]; [18],98% (active)
same,growth inhibition,[6]; at 50.0 µM,91.3% (active)
same,growth inhibition,[6]; at 100.0 µM,98% (active)
same,growth inhibition,[7]; at 1.2 µM,4%
same,growth inhibition,[7]; at 3.7 µM,4%
same,growth inhibition,[7]; at 11.0 µM,12%
same,growth inhibition,[7]; at 33.0 µM,15%
same,growth inhibition,[7]; at 100.0 µM,97% (active)
same,growth inhibition,[8]; [17],-6%
same,growth inhibition,[8]; [18],7%
same,growth inhibition,[8]; at 50.0 µM,88.8% (active)
same,growth inhibition,[9]; at 1.2 µM,8%
same,growth inhibition,[9]; at 3.7 µM,1%
same,growth inhibition,[9]; at 11.0 µM,30%
same,growth inhibition,[9]; at 33.0 µM,96% (active)
same,growth inhibition,[9]; at 100.0 µM,96% (active)
same,growth inhibition,[10]; [17],8%
same,growth inhibition,[10]; [18],35%
same,growth inhibition,[10]; at 50.0 µM,87.5% (active)
same,growth inhibition,[11]; at 1.2 µM,-6%
same,growth inhibition,[11]; at 3.7 µM,-5%
same,growth inhibition,[11]; [17],-19%
same,growth inhibition,[11]; at 11.0 µM,-2%
same,growth inhibition,[11]; at 33.0 µM,97% (active)
same,growth inhibition,[11]; [18],98% (active)
same,growth inhibition,[11]; at 50.0 µM,87.8% (active)
same,growth inhibition,[11]; at 100.0 µM,98% (active)
same,growth inhibition,[12]; at 1.2 µM,-15%
same,growth inhibition,[12]; at 3.7 µM,4%
same,growth inhibition,[12]; at 11.0 µM,6%
same,growth inhibition,[12]; at 33.0 µM,98% (active)
same,growth inhibition,[12]; at 100.0 µM,98% (active)
same,growth inhibition,[13]; at 1.2 µM,2%
same,growth inhibition,[13]; at 3.7 µM,3%
same,growth inhibition,[13]; at 11.0 µM,15%
same,growth inhibition,[13]; at 33.0 µM,99% (active)
same,growth inhibition,[13]; at 100.0 µM,99% (active)
same,growth inhibition,[14]; at 1.2 µM,27%
same,growth inhibition,[14]; at 3.7 µM,39%
same,growth inhibition,[14]; at 11.0 µM,40%
same,growth inhibition,[14]; at 33.0 µM,49%
same,growth inhibition,[14]; at 100.0 µM,99% (active)
same,growth inhibition,[15]; [17],-7%
same,growth inhibition,[15]; [18],98% (active)
same,growth inhibition,[15]; at 50.0 µM,89% (active)
same,growth inhibition,[16]; at 1.2 µM,18%
same,growth inhibition,[16]; at 3.7 µM,23%
same,growth inhibition,[16]; at 11.0 µM,26%
same,growth inhibition,[16]; at 33.0 µM,77% (active)
same,growth inhibition,[16]; at 100.0 µM,98% (active)
COc1cc(/C=C2\CCC/C(=C\c3ccc(O)c(OC)c3)C2=O)ccc1O,growth inhibition,[1]; at 1.2 µM,-6%
same,growth inhibition,[1]; at 3.7 µM,-6%
same,growth inhibition,[1]; at 11.0 µM,9%
same,growth inhibition,[1]; at 33.0 µM,11%
same,growth inhibition,[1]; at 100.0 µM,4%
same,growth inhibition,[2]; at 1.2 µM,1%
same,growth inhibition,[2]; at 3.7 µM,10%
same,growth inhibition,[2]; at 11.0 µM,15%
same,growth inhibition,[2]; at 33.0 µM,12%
same,growth inhibition,[2]; at 100.0 µM,15%
same,growth inhibition,[3]; at 1.2 µM,0%
same,growth inhibition,[3]; at 3.7 µM,-2%
same,growth inhibition,[3]; at 11.0 µM,24%
same,growth inhibition,[3]; at 33.0 µM,22%
same,growth inhibition,[3]; at 100.0 µM,15%
same,growth inhibition,[4]; at 1.2 µM,0%
same,growth inhibition,[4]; at 3.7 µM,-1%
same,growth inhibition,[4]; at 11.0 µM,1%
same,growth inhibition,[4]; at 33.0 µM,0%
same,growth inhibition,[4]; at 100.0 µM,-3%
same,growth inhibition,[5]; at 1.2 µM,-30%
same,growth inhibition,[5]; at 3.7 µM,-9%
same,growth inhibition,[5]; [17],13%
same,growth inhibition,[5]; at 11.0 µM,-7%
same,growth inhibition,[5]; at 33.0 µM,-7%
same,growth inhibition,[5]; [18],12%
same,growth inhibition,[5]; at 50.0 µM,2.8% and 9.55%
same,growth inhibition,[5]; at 100.0 µM,8%
same,growth inhibition,[6]; at 1.2 µM,-1%
same,growth inhibition,[6]; at 3.7 µM,0%
same,growth inhibition,[6]; [17],4%
same,growth inhibition,[6]; at 11.0 µM,1%
same,growth inhibition,[6]; at 33.0 µM,0%
same,growth inhibition,[6]; [18],15%
same,growth inhibition,[6]; at 50.0 µM,-13.1% and 63.1%
same,growth inhibition,[6]; at 100.0 µM,0%
same,growth inhibition,[7]; at 1.2 µM,5%
same,growth inhibition,[7]; at 3.7 µM,-3%
same,growth inhibition,[7]; at 11.0 µM,12%
same,growth inhibition,[7]; at 33.0 µM,4%
same,growth inhibition,[7]; at 100.0 µM,5%
same,growth inhibition,[8]; [17],8%
same,growth inhibition,[8]; [18],57%
same,growth inhibition,[8]; at 50.0 µM,-12.4% and 59.1%
same,growth inhibition,[9]; at 1.2 µM,-7%
same,growth inhibition,[9]; at 3.7 µM,-6%
same,growth inhibition,[9]; at 11.0 µM,-7%
same,growth inhibition,[9]; at 33.0 µM,-5%
same,growth inhibition,[9]; at 100.0 µM,-6%
same,growth inhibition,[10]; [17],-4%
same,growth inhibition,[10]; [18],6%
same,growth inhibition,[10]; at 50.0 µM,1.65% and 9.95%
same,growth inhibition,[11]; at 1.2 µM,-5%
same,growth inhibition,[11]; at 3.7 µM,-2%
same,growth inhibition,[11]; [17],1%
same,growth inhibition,[11]; at 11.0 µM,-2%
same,growth inhibition,[11]; at 33.0 µM,-4%
same,growth inhibition,[11]; [18],15%
same,growth inhibition,[11]; at 50.0 µM,-24.9% and 44%
same,growth inhibition,[11]; at 100.0 µM,-12%
same,growth inhibition,[12]; at 1.2 µM,6%
same,growth inhibition,[12]; at 3.7 µM,16%
same,growth inhibition,[12]; at 11.0 µM,22%
same,growth inhibition,[12]; at 33.0 µM,27%
same,growth inhibition,[12]; at 100.0 µM,18%
same,growth inhibition,[13]; at 1.2 µM,-8%
same,growth inhibition,[13]; at 3.7 µM,-2%
same,growth inhibition,[13]; at 11.0 µM,-2%
same,growth inhibition,[13]; at 33.0 µM,-1%
same,growth inhibition,[13]; at 100.0 µM,-2%
same,growth inhibition,[14]; at 1.2 µM,-15%
same,growth inhibition,[14]; at 3.7 µM,-10%
same,growth inhibition,[14]; at 11.0 µM,3%
same,growth inhibition,[14]; at 33.0 µM,5%
same,growth inhibition,[14]; at 100.0 µM,-6%
same,growth inhibition,[15]; [17],-3%
same,growth inhibition,[15]; [18],6%
same,growth inhibition,[15]; at 50.0 µM,-13.2% and 11.4%
same,growth inhibition,[16]; at 1.2 µM,-7%
same,growth inhibition,[16]; at 3.7 µM,5%
same,growth inhibition,[16]; at 11.0 µM,3%
same,growth inhibition,[16]; at 33.0 µM,1%
same,growth inhibition,[16]; at 100.0 µM,-7%
